AI-2 QS modul: Vibrio harveyi AI-2 quorum sensing modulation; 0.4% of 300,000 active; activity change, % at 7.5 µM; Vibrio harveyi JMH597 AI-2 luminescence/OD600 ratio, 9 h; hits give low values; strain lacks LuxN and CqsS sensors; 0 = neutral-control median; in the data active = activity change below about -75%, passing the limit was not always enough;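 note: luminescence divided by OD600 gain over 9 h not by final OD600 alone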
ATG4B inhibitor: ATG4B (human) cysteine protease inhibition. Q9Y4P1. ATG4B cleavage of LC3-PLA2, NBD-HPC fluorescence, 1 h. inhibition, % at 8.33 µM. 0.51% of 340,000 active. AID 504462; in the data active = inhibition above about 40%
Target sequence (Q9Y4P1 whole entry, looked up): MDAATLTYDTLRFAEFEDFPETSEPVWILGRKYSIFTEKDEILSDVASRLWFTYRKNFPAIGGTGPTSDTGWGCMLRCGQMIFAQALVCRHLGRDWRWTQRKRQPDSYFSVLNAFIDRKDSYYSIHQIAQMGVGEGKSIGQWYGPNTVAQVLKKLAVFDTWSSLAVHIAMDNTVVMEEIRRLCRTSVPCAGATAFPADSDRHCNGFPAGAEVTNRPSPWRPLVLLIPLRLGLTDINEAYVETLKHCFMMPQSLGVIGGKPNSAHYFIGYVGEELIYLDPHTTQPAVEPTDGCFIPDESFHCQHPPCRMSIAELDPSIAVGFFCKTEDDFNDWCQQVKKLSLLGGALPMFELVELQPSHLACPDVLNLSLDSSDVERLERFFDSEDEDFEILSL
SUMO Mot1 rescue: inhibitors of SUMOylation pathway: yeast Mot1-301 growth rescue. growth rescue, % at 18.8 µM. 1% of 320,000 active. S. cerevisiae Mot1-301 growth rescue, ATP luminescence, 38.5C; percent above DMSO median, 100 means doubled;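 active = every valid replicate shows activation above 250% relative to neutral control wells; inactive = the rest, any valid replicate at or below 250%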
Efflux pump inh: antifungal efflux pump inhibition, Nile Red retention; S. cerevisiae Candida pump triplex; inhibition, % at 10 µM; 0.44% of 330,000 active; AID 485275;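 active = plate passing quality check with inhibition over a set limit, or well fluorescence over plate mean plus 4 SD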;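 note: Nile Red retained in pooled yeast measured as flow cytometry median fluorescence; higher means more Nile Red kept so more efflux inhibition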
V-ATPase pH: alters yeast V-ATPase proton transport; S. cerevisiae, pHLuorin cytosolic pH fluorescence; response, % at 10 µM; 0.37% of 350,000 active; AID 504577; in the data active = response mostly above about 7.3%, no sharp cut-off; inactive = mostly below about 5.4%; note: actives read high
Cmpd fluor yeast: counter-screen for efflux pump inhibitors: compound fluorescence; S. cerevisiae AD/pABC3, flow cytometry; shares compounds with Efflux pump inh; 4% of 1,700 active; fluorescence ratio to DMSO, % at 10 µM;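 active = fluorescence ratio to DMSO above its plate's cutoff, the plate mean ratio plus 5 SD, cut at about 210% in these data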;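 note: unstained yeast with no Nile Red so the signal is compound autofluorescence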
Mdr1 pump inh: Candida Mdr1 efflux pump inhibition. shares compounds with Efflux pump inh. S. cerevisiae AD/CaMDR1, Nile Red efflux, flow cytometry. inhibition, % at 10 µM. 1% of 1,700 active; in the data active = inhibition above about 26%;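 note: higher means more Nile Red retained so more efflux inhibition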
Cdr2 pump inh: blocks the Candida albicans Cdr2 efflux pump in yeast; shares compounds with Efflux pump inh; S. cerevisiae AD/CaCDR2, Nile Red retention, flow cytometry; Nile Red retention ratio vs DMSO, % at 10 µM; 4% of 1,700 active; in the data active = Nile Red retention ratio vs DMSO above about 190%;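 note: higher ratio means more blocking of Cdr2 efflux of the dye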
Cdr1 pump inh: Candida Cdr1 efflux pump inhibition; shares compounds with Efflux pump inh; S. cerevisiae AD/CaCDR1, Nile Red efflux, flow cytometry; inhibition, % at 10 µM; 1% of 1,700 active; AID 588522;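 active = inhibition above the screen-wide mean plus twice its standard deviation, cut at about 32% in these data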
Large screens that a line does not name were inactive (follow-up assays come after a bar, where shown). Rows were chosen to be rich in hits. Some 2.5% of all compounds tested hit in one or more screens of this group.

CCc1nnc(NC(=O)CCC(=O)NC2CCCCCC2)s1	none
CCCC(NS(=O)(=O)c1ccc(-c2ccc(=O)[nH]n2)s1)c1cccs1 (configuration not stated)	none
O=C(Nc1ccc(C2=NCCN2)cc1)c1ccc(C(=O)Nc2ccc(C3=NCCN3)cc2)c([N+](=O)[O-])c1	Efflux pump inh 1.1 (no result: V-ATPase pH) | Cmpd fluor yeast inactive | Mdr1 pump inh inactive | Cdr2 pump inh inactive | Cdr1 pump inh inactive
COc1ccccc1N(C)S(=O)(=O)c1ccc(C(=O)OCC(=O)Nc2ccc(C(N)=O)cc2)cc1	none (no result: AI-2 QS modul)
CCN1C(=O)c2cccc3c(S(=O)(=O)N(C(=O)c4ccncc4)c4ccc(OC)cc4)ccc1c23	none
O=C(O)c1cc2[nH]c3c(c2cc1Cl)CCCC3	none
CC(C)C(=O)NNc1ccccc1	none
CCOC(=O)c1nc(Nc2cccc(C)c2)c2ccccc2n1	none
COc1ccc(C(c2c(NC(=O)c3ccco3)sc(C)c2C)N2CCOCC2)cc1 (configuration not stated)	none (no result: AI-2 QS modul, SUMO Mot1 rescue, Efflux pump inh)
CC(C)NC(=O)N(C)C[C@H]1Oc2c(NC(=O)Nc3ccc4c(c3)OCO4)cccc2C(=O)N([C@H](C)CO)C[C@@H]1C	none (no result: AI-2 QS modul, ATG4B inhibitor, SUMO Mot1 rescue) | Cmpd fluor yeast inactive | Mdr1 pump inh inactive | Cdr2 pump inh inactive | Cdr1 pump inh inactive
COc1ccccc1C(=O)Nc1ccc(C2=NNC(=O)CC2C)cc1 (configuration not stated)	Efflux pump inh 1.0 | Cmpd fluor yeast inactive | Mdr1 pump inh inactive | Cdr2 pump inh inactive | Cdr1 pump inh inactive
COc1ccc(-n2c(-c3ccco3)nc3c(cnn3-c3ccccc3C)c2=O)cc1	none
CN(CCO)c1ccc(-c2n[nH]c(=O)c3ccccc23)cc1[N+](=O)[O-]	none
C/C(CC(=O)Nc1ccc2ccccc2c1)=N\NC(=O)c1cnccn1	none
CC(C)Cn1c(N)c(C(=O)COC(=O)C2Cc3ccccc3CN2S(C)(=O)=O)c(=O)n(C)c1=O (configuration not stated)	none (no result: AI-2 QS modul)
Cc1ccccc1OCc1nc2c3c(ncn2n1)-c1ccccc1CC31CCCC1	Efflux pump inh 34 | Cmpd fluor yeast inactive | Mdr1 pump inh inactive | Cdr2 pump inh inactive | Cdr1 pump inh inactive
O=C(COc1ccc(F)cc1)Nc1nnc(C2CC2)s1	none | Cmpd fluor yeast inactive | Mdr1 pump inh inactive | Cdr2 pump inh inactive | Cdr1 pump inh inactive
CC(C)c1ccc(S(=O)(=O)Nc2ccc(O)c(Sc3ncn[nH]3)c2)cc1	none | Cmpd fluor yeast inactive | Mdr1 pump inh inactive | Cdr2 pump inh inactive | Cdr1 pump inh inactive
O=C(CSc1nnc(-c2ccccc2F)o1)Nc1ccc(N2CCOCC2)cc1	none (no result: AI-2 QS modul)
CC(C)(C)c1ccc(-n2ncc3c2CCCC3NC(=O)c2cnccn2)cc1 (configuration not stated)	Efflux pump inh 0.5 | Cmpd fluor yeast inactive | Mdr1 pump inh inactive | Cdr2 pump inh inactive | Cdr1 pump inh inactive
O=C(O)CCCN1C(=O)/C(=C/c2ccc(-c3nc4ccccc4s3)o2)SC1=S	none | Cmpd fluor yeast 220 | Mdr1 pump inh inactive | Cdr2 pump inh active | Cdr1 pump inh inactive
O=C(NN1C(=O)C2C3c4ccccc4C(c4ccccc43)C2C1=O)c1ccc(Cl)cc1 (configuration not stated)	Efflux pump inh 8.9 | Cmpd fluor yeast inactive | Mdr1 pump inh inactive | Cdr2 pump inh inactive | Cdr1 pump inh inactive
Cc1cc2nc3ccc(N(C)C)cc3nc2cc1N	Efflux pump inh 1.6 | Cmpd fluor yeast inactive | Mdr1 pump inh inactive | Cdr2 pump inh inactive | Cdr1 pump inh inactive
CCCCN1C(=O)C(O)=C(C(C)=O)C1c1ccc(OC)cc1OC (configuration not stated)	none
CC(=O)N(\C=C/C=C/C=C1\Sc2ccccc2C1=O)c1ccccc1	Efflux pump inh 5.7 | Cmpd fluor yeast 297 | Mdr1 pump inh inactive | Cdr2 pump inh inactive | Cdr1 pump inh inactive
Cn1c(N2CCCC2)nc2c1c(=O)[nH]c(=O)n2C	none
Cc1ccc(C(=O)N2CCC3(CC2)Oc2ccc(Cl)cc2C(=O)C32CC(c3ccc(Cl)cc3)=NO2)s1 (configuration not stated)	none | Cmpd fluor yeast inactive | Mdr1 pump inh inactive | Cdr2 pump inh inactive | Cdr1 pump inh inactive
CCn1ncc(Br)c1C(=O)Nc1sc2c(c1C(=O)OC)CCC2	none | Cmpd fluor yeast inactive | Mdr1 pump inh inactive | Cdr2 pump inh inactive | Cdr1 pump inh inactive
O=S(=O)(NCCc1cn2ccccc2n1)c1ccc(F)c(C(F)(F)F)c1	Efflux pump inh 0.5 | Cmpd fluor yeast inactive | Mdr1 pump inh inactive | Cdr2 pump inh inactive | Cdr1 pump inh inactive
CSc1nc(-c2ccccc2)nc(N2CCOCC2)c1C(C)=O	none | Cmpd fluor yeast inactive | Mdr1 pump inh inactive | Cdr2 pump inh inactive | Cdr1 pump inh inactive
COc1cc(/C=C/C(=O)c2ccc([N+](=O)[O-])o2)ccc1O	AI-2 QS modul -175, Efflux pump inh 0.8 | Cmpd fluor yeast inactive | Mdr1 pump inh inactive | Cdr2 pump inh inactive | Cdr1 pump inh inactive
CC1=NOC(=O)/C1=C\c1ccc2c(c1)OCO2	none
Cn1ncc(Cl)c1C(=O)Nc1sc2c(c1C(N)=O)CCC2	none | Cmpd fluor yeast inactive | Mdr1 pump inh inactive | Cdr2 pump inh inactive | Cdr1 pump inh inactive
CC(C)CCN1CCC(n2nccc2NC(=O)C2CCOC2)CC1 (configuration not stated)	Efflux pump inh 1.4 | Cmpd fluor yeast inactive | Mdr1 pump inh inactive | Cdr2 pump inh inactive | Cdr1 pump inh inactive
COc1ccc(Nc2nc(-c3sc(N)nc3C)cs2)cc1	none
CCOC(=O)c1sc2nccc(OC)c2c1N=CNOC	none
Cn1c2ccccc2c2nnc(SCC(=O)Nc3cccc(O)c3)nc21	none
C[C@H]1O[C@@H](O[C@H]2CC[C@@]3(C)C(CC[C@]4(C)C3C=CC3=C5CC(C)(C)CC[C@]5(CO)[C@H](O)C[C@]34C)[C@]2(C)CO)[C@H](O)[C@@H](O[C@@H]2O[C@H](CO)[C@@H](O)[C@H](O)[C@H]2O)[C@H]1O (some centres not stated)	Efflux pump inh 1.7 (no result: AI-2 QS modul) | Cmpd fluor yeast inactive | Mdr1 pump inh inactive | Cdr2 pump inh inactive | Cdr1 pump inh inactive
